# Test results as given in the supplement of paper PMC10338343.
# ± gives the standard deviation.
# Columns and labels:
# [1] = test system: MILI (PIWIL2) piRISC loaded with L1MC piRNA (26 nt); test: pre-steady-state target cleavage rate (min^-1); guide: L1MC piRNA 5'p-UAACUAAAUACUAUGCAAGCUGUAGG; higher = faster piRNA-guided slicing of the target
# Method in brief: (§1)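 Cleave-'n-Seq reactions paired 0.1 nM transcribed, DNA-blocked target RNA library with 1 nM active affinity-purified piRISC holding one synthetic guide, plus or minus 500 nM GTSF1 partner protein, in HEPES–potassium acetate buffer at 33 °C for 0–8 or 0–960 min. After sequencing of uncleaved targets and normalisation to depth and weakly complementary targets, the pre-steady-state cleavage rate was taken from a burst-and-steady-state fit. Three trials were pooled, and k3 was capped at 0.0001 min^-1.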
# [2] = test system: EfPiwi piRISC loaded with L1MC piRNA (26 nt); test: pre-steady-state target cleavage rate (min^-1); auxiliary factor: 500 nM Ephydatia muelleri Gtsf1; guide: L1MC piRNA 5'p-UAACUAAAUACUAUGCAAGCUGUAGG; MIWI and MILI are mouse PIWI proteins and EfPiwi is from a freshwater sponge; tags in brackets are library labels; higher = faster piRNA-guided slicing of the target
# Method in brief: as §1
# [3] = auxiliary factor: 500 nM mouse GTSF1
# [4] = auxiliary factor: none (no GTSF1)
Sequence,"pre-steady-state target cleavage rate [1, 3]","pre-steady-state target cleavage rate [1, 4]",pre-steady-state target cleavage rate [2]
UCCUGCUACAGCAUGCUUAGUAUUUAGUUA,0.255 ± 0.017,0.00606 ± 0.0028,0.0122 ± 0.0038
UCCUGCUUCAGCAUGCAUAGUAUUUAGUUA,0.291 ± 0.015,0.0121 ± 0.0034,0.0186 ± 0.0047
UCCUGGUACAGCUUGCUUAGUAUUUAGUAA,0.244 ± 0.03,0.00308 ± 0.0025,0.00376 ± 0.0023
UCCUGGAUCAGCGUGCAUAGUAUUUAGUUA,0.225 ± 0.015,0.00697 ± 0.0035,0.0619 ± 0.012
UCCUGGUACAGCUAGCAUAGUAAUUAGUUA,0.236 ± 0.041,0.00483 ± 0.0027,0.00407 ± 0.0023
UCCUGGAUGUCCUUGCAUAGUAUUUAGUUG [g2:g19:cont:t1G],0.0765 ± 0.0096,0.00821 ± 0.002,0.00478 ± 0.0018
UCCUCCUACAGCUUGCAAAGUAUUUAGUAA,0.142 ± 0.016,0.00404 ± 0.0019,0.00609 ± 0.0029
UCCUGCUAUAGCUUGCAUAGUAUUUAGUUA,0.221 ± 0.017,0.00678 ± 0.0018,0.014 ± 0.0046
UCCUGGAUGAGGAUGCAUAGUAUUUAGUUA,0.103 ± 0.017,0.00665 ± 0.0021,0.00336 ± 0.0024
UCCUGCUACAGCUUUCAUAGUAUUUAGUUA,0.188 ± 0.021,0.00503 ± 0.0022,0.00701 ± 0.0022
UCCUGGAUGUCCUUGCAUAGUAUUUAGUA,0.0747 ± 0.012,0.00356 ± 0.0024,0.00759 ± 0.0039
UCCUGCUACACCUUGCAUAGUUUUUAGUUA,0.0358 ± 0.01,0.00475 ± 0.0022,0.00395 ± 0.002
UCCUGGUGACAGCUUGCAUAGUAUUUAGUUA,0.507 ± 0.044,0.0285 ± 0.0085,0.0328 ± 0.01
UCCUGGAUGAGCAUGCAUAGUAUUUAGUUA,0.199 ± 0.016,0.00939 ± 0.0029,0.0207 ± 0.0065
UCCUGGUAACAGCUUGCAUAGUAUUUAGUUA,0.244 ± 0.02,0.016 ± 0.0044,0.0495 ± 0.011
UCCUCCUACAGCAUGGAUAGUAUUUAGUUA,0.269 ± 0.014,0.00942 ± 0.0022,0.096 ± 0.023
UCCUGGAUCAGGUUGCAUAGUAUAUAGUUA,0.197 ± 0.017,0.00574 ± 0.0022,0.00644 ± 0.0033
UCCUGGAUCUGCAUGCAUAGUAUUUAGUUA,0.209 ± 0.015,0.00837 ± 0.0023,0.0798 ± 0.021
UCCUGGAACUGCUUGCAUUGUAUUUAGUUA,0.177 ± 0.015,0.00842 ± 0.0019,0.00574 ± 0.0019
UCCUGGAAGAGCUUGGAUAGUAUUUAGUUA,0.178 ± 0.0086,0.00531 ± 0.0023,0.00392 ± 0.0027
UCCUCGUACAGCUAGCAUAGUAUUUAGUUA,0.281 ± 0.012,0.00766 ± 0.0022,0.0402 ± 0.01
UCCUGGUACAGCUUGCAUAGUAAUUUAGUUA,0.186 ± 0.025,0.0129 ± 0.0045,0.00647 ± 0.0026
UCCUGGAACAGCUCGCAUAGUAUUUAGUUA,0.256 ± 0.012,0.00773 ± 0.0031,0.0171 ± 0.0048

Sequence,"pre-steady-state target cleavage rate [1, 3]","pre-steady-state target cleavage rate [1, 4]",pre-steady-state target cleavage rate [2]
UCCUGCAACAGCUUGCAAAGUAUUUAGUUA,0.166 ± 0.012,0.00683 ± 0.0024,0.022 ± 0.0052
UCCUGGUACAGCAUGCAUAGUAUAUAGUUA,0.241 ± 0.038,0.00583 ± 0.0028,0.00569 ± 0.0031
UCCUGCUACUGCUUGCUUAGUAUUUAGUUA,0.202 ± 0.022,0.00589 ± 0.002,0.0076 ± 0.0022
UCCUGCUACAGACUUGCAUAGUAUUUAGUUA,0.169 ± 0.018,0.00767 ± 0.0021,0.00603 ± 0.0024
UCCUGGUACAGCUUGGAUAGUAUUUAGUUA,0.206 ± 0.024,0.0152 ± 0.0038,0.0049 ± 0.0027
UCCUGGUACAGCUUGCAUAGUGUUUAGUUA,0.162 ± 0.026,0.00946 ± 0.0035,0.00794 ± 0.0028
UCCUGGAUCAGCUUAGCAUAGUAUUUAGUUA,0.232 ± 0.018,0.00685 ± 0.0027,0.0874 ± 0.019
UCCUGGAACACGCUUGCAUAGUAUUUAGUUA,0.249 ± 0.025,0.0151 ± 0.0044,0.0331 ± 0.011
UCCUGGAUGAGCGUUGCAUAGUAUUUAGUUA,0.192 ± 0.017,0.00904 ± 0.0031,0.00582 ± 0.0034
UCCUGGUACAGCUUGCAAACUAUUUAGUUA,0.0345 ± 0.007,0.00378 ± 0.0028,0.00276 ± 0.0022
UCCUGGUACUAGCUUGCAUAGUAUUUAGUUA,0.068 ± 0.021,0.00943 ± 0.003,0.00885 ± 0.0038
UCCUGGAACAGCUUGCAUAGUACUUUAGUUA,0.168 ± 0.015,0.00486 ± 0.0022,0.00922 ± 0.0033
UCCUGGAUGUCGUUGCAUAGUACUUAGUUA,0.0399 ± 0.011,0.00463 ± 0.0029,0.00365 ± 0.0035
UCCUGGAACAGCUUGCAUAGUAUUUAGUAUA,0.273 ± 0.027,0.00406 ± 0.0038,0.00935 ± 0.005
UCCUGCUACUGCUUGCAUAGUUUUUAGUUA,0.0524 ± 0.011,0.00424 ± 0.0018,0.00399 ± 0.0017
UCCUCCUACAGCUUGGAUUGUAUUUAGUUA,0.165 ± 0.015,0.00457 ± 0.002,0.0225 ± 0.0082
UCCUGGAUAAGCUUGCAUAGUAUUUAGUUA,0.276 ± 0.017,0.0122 ± 0.0029,0.0102 ± 0.004
UCCUGCUACUGCUUGCAUAGUAUUUUGUUA,0.138 ± 0.024,0.00318 ± 0.0029,0.0061 ± 0.0024
UCCUGCUAGACCUUGCAUAGUAUUUAGUUA,0.171 ± 0.02,0.00811 ± 0.0031,0.00526 ± 0.0023
UCCUGGAUCUGCUUGCAUAGUAUUUUGUUA,0.092 ± 0.015,0.00429 ± 0.0026,0.0153 ± 0.0053
UCCUGCUAGAGCUUGCAUUGUAUUUAGUUA,0.219 ± 0.018,0.0097 ± 0.0023,0.00751 ± 0.0022
UCCUGGAUGUGCUUGCAUAGUAUUUAGUUC [g2:g20:cont:t1C],0.12 ± 0.013,0.00589 ± 0.0026,0.0175 ± 0.0048
UCCUGGUACGCUUGCAUAGUAUUUAGUUA,0.222 ± 0.034,0.0143 ± 0.0047,0.00582 ± 0.0027
